We go through 11 compounds from PubChem BioAssay (Tox21).

Test [1] in a line: Nuclear factor erythroid 2-related factor 2/antioxidant responsive element (Nrf2/ARE) small molecule agonists: qHTS cell viability counter screen in human keratinocytes (AID 1919968; active = well fitted curve in the direction sought with a large enough effect in the repeat runs; an effect the other way counts as inactive or inconclusive; also: nearly all actives have a fitted effect of over 55% in size; also: potency is read from the fitted curve at half-maximal effect). In a few lines:
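Viability counter-screen: KeratinoSens reporter cells, DMSO-delivered compounds, 23 h at 37 C, CellTiter-Fluor fluorescence.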

Test [2] can be described thus: Nuclear factor erythroid 2-related factor 2/antioxidant responsive element (Nrf2/ARE) small molecule agonists: luciferase reporter gene qHTS assay in human keratinocytes (AID 1919969). Also: nearly all actives have a fitted effect of over 35% in size. Also: potency is read from the fitted curve at half-maximal effect. On the technique in general: Reporter assays use an easily measured gene product as a stand-in for the process of interest.
The target of test [3] is Gonadotropin-releasing hormone receptor (Homo sapiens) (UniProt P30968). Nature of the test: Human gonadotropin-releasing hormone receptor (GnRHR) small molecule agonists, calcium flux assay in GnRHR-HEK293 cells (AID 1920063). Also: nearly all actives have a fitted effect of over 35% in size. In a few lines: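 Tox21-format agonist screen using human GnRHR-expressing HEK293 cells and a fluorescent calcium dye; kinetic 3-min fluorescence reading after compound addition, 15-point concentration series run in triplicate.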
Gonadotropin-releasing hormone receptor (Homo sapiens), sequence (P30968 whole entry, looked up): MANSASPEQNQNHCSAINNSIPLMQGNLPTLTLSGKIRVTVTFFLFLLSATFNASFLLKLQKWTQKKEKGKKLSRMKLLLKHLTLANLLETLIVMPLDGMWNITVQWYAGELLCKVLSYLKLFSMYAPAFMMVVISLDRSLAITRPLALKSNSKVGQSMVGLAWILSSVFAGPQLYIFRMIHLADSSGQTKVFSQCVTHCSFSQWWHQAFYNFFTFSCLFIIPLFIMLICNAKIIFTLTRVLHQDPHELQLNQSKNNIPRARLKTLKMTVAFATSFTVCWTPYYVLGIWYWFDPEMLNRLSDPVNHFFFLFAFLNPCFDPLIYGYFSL

Test [4] concerns the target KiSS-1 receptor (Homo sapiens) (UniProt Q969F8). Nature of the test: Human kisspeptin (KISS1R) small molecule agonists, calcium flux assay in KISS1R-HEK293 cells (AID 1920064; active = well fitted curve in the direction sought with a large enough effect in the repeat runs; an effect the other way counts as inactive or inconclusive). In a few lines:
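Intracellular calcium mobilization in KISS1R-HEK293 cells was recorded by fluorescence (Ex/Em 480/540) for 3 min following compound addition to cells pre-loaded 1 h with calcium dye.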
(Calcium flux is commonly read through the fluorescence of an indicator in the cells.)

Test [5] in a line: p53 small molecule agonists, cell-based qHTS assay with rat liver microsomes (AID 1963578). The method in brief: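 Read-out is beta-lactamase reporter fluorescence (LiveBLAzer, 2 h, room temperature, dark) in p53RE-bla cells treated 16 h at 37 C with compound, rat liver microsomes and NADPH, both 0.5 mg/mL final.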
Test [6] is described as follows: p53 small molecule agonists, cell-based qHTS assay with human liver microsomes: qHTS cell viability counter screen (AID 1963579). Also: nearly all actives have a fitted effect of over 45% in size. The method in brief:
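Cells carrying the p53 response-element beta-lactamase reporter are treated for 16 h at 37 C with test compounds in the presence of human liver microsomes and NADPH (both 0.5 mg/mL final); ATP-based CellTiter-Glo luminescence then reports viability.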
For orientation: qHTS replaces the single test concentration by a dilution series.

A short description of test [7]: p53 small molecule agonists, cell-based qHTS assay with rat liver microsomes: qHTS cell viability counter screen (AID 1963580). Also: nearly all actives have a fitted effect of over 45% in size. In a few lines: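 p53RE-bla HCT-116 cells were exposed 16 h at 37 C to compounds with rat liver microsomes (0.5 mg/mL) and NADPH (0.5 mg/mL). Viability was measured in the same wells as ATP content by CellTiter-Glo luminescence.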
A short description of test [8]: p53 small molecule agonists, cell-based qHTS assay: qHTS cell viability counter screen (AID 1963581). Also: nearly all actives have a fitted effect of over 45% in size. In a few lines: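 Compounds are pinned onto HCT-116 p53RE-bla cells and left 16 h at 37 C. Following the reporter FRET read, ATP is quantified by CellTiter-Glo luminescence after 30 min at room temperature.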
Test [9] in a line: p53 small molecule agonists, cell-based qHTS assay (AID 1963582; active = well fitted activation curve with a large enough effect in the signal ratio in the repeat runs, not every such curve was filed as active; the % refers to the signal ratio). The method in brief:
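Agonist activity was scored from beta-lactamase FRET fluorescence in p53RE-bla cells treated 16 h at 37 C with compounds in DMSO, substrate incubation being 2 h at room temperature.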

The target in test [10] is 5-hydroxytryptamine receptor 2A (Homo sapiens) (UniProt P28223). Nature of the test: 5-hydroxytryptamine receptor 2A (HTR2A) small molecule antagonists, cell-based qHTS assay (AID 1963586). Also: nearly all actives have a fitted effect of over 45% in size. The method in brief: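 Antagonist-mode intracellular calcium assay: DOI (4 nM) added after 5 min compound pre-incubation at room temperature to dye-loaded HTR2A-CHO cells. Fluorescence followed for 3 min, sampled every second.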
5-hydroxytryptamine receptor 2A (Homo sapiens), sequence (P28223 whole entry, looked up): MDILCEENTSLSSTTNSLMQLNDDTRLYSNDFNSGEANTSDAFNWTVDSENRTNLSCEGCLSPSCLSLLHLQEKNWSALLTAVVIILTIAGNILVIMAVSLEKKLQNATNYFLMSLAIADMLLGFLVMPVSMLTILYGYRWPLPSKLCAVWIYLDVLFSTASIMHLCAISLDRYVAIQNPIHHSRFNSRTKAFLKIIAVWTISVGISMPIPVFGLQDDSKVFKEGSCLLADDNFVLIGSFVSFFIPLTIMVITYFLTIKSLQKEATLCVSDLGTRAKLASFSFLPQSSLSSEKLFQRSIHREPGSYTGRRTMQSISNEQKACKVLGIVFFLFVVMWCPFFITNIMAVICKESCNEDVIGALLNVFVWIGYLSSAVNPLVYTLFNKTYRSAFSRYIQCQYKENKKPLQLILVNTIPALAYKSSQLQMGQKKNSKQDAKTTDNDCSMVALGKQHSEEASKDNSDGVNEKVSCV

For test [11] the target is unchanged. Nature of the test: 5-hydroxytryptamine receptor 2A (HTR2A) small molecule agonists, cell-based qHTS assay (AID 1963587). Also: nearly all actives have a fitted effect of over 30% in size. The method in brief: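 CHO cells stably expressing human HTR2A, plated 18 h, loaded with calcium dye 1 h at 37 C. Agonist mode: compounds added and intracellular calcium fluorescence recorded kinetically for 2 min at 1 sec intervals.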
Test [12] concerns the target Muscarinic acetylcholine receptor M1 (Homo sapiens) (UniProt P11229). Nature of the test: Cholinergic receptor muscarinic 1 (CHRM1) small molecule antagonists, cell-based qHTS assay (AID 1963588). Also: nearly all actives have a fitted effect of over 40% in size. In a few lines:
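CHRM1-CHO calcium-flux assay, antagonist mode. Cells were seeded 18 h, dye-loaded 1 h at 37 C and given compound for 5 min at RT, then acetylcholine was added at 50nM. FDSS fluorescence was read 3 min; 15 concentrations, three runs.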

The target is the same in test [13]. Briefly: Cholinergic receptor muscarinic 1 (CHRM1) small molecule agonists, cell-based qHTS assay (AID 1963589). Also: nearly all actives have a fitted effect of over 35% in size. The method in brief:
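Stable CHRM1-CHO cells (human receptor) were incubated 18 h, dye-loaded for 1 h at 37 C and exposed to test compounds for agonist activity, with calcium-dependent fluorescence followed kinetically.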

Test [14] is described as follows: cAMP Responsive Elements (CRE) small molecule antagonists, cell-based qHTS assay (AID 1963591; active = well fitted inhibition curve with a large enough effect in the signal ratio in the repeat runs, not every such curve was filed as active; the % refers to the signal ratio). In a few lines: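 qHTS in CRE-bla HEK 293T cells: compound in DMSO, then 0.25 uM NKH477 (final), 3 h at 37 °C/5% CO2; beta-lactamase FRET read-out after 2 h substrate incubation.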
Test [15] deals with Beta-2 adrenergic receptor (Homo sapiens) (UniProt P07550). Briefly: Adrenergic beta2 receptor (ADRB2) small molecule antagonists, cell-based qHTS assay (AID 1963592). Also: nearly all actives have a fitted effect of over 50% in size. Also: potency is read from the fitted curve at half-maximal effect. The method in brief: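 Cells (CHO, stable ADRB2 overexpression) incubated 18-20hr at 37C; compounds added from DMSO; agonist mix (1nM isoproterenol, 100uM IBMX, 25uM Ro-20-1724) added; 0.5hr RT; d2-cAMP and anti-cAMP-cryptate added; 1hr RT; 665/615 nm read.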
Beta-2 adrenergic receptor (Homo sapiens), sequence (P07550 whole entry, looked up): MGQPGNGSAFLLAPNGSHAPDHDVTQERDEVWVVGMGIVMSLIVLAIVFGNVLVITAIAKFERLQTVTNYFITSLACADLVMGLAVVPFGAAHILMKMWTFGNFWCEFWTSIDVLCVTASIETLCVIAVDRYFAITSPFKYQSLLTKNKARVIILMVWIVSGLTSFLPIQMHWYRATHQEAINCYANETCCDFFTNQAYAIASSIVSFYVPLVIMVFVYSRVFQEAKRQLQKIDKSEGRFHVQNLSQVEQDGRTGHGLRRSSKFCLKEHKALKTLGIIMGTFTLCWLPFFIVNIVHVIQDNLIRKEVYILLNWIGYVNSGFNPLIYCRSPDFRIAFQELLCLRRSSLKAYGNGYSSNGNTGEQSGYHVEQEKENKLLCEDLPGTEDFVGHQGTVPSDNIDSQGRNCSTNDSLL

For test [16] the target is unchanged. Briefly: Adrenergic beta2 receptor (ADRB2) small molecule agonists, cell-based qHTS assay (AID 1963593).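 Also: CHO cells stably overexpressing human ADRB2.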 The method in brief: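 CHO cells stably over-expressing ADRB2 were plated overnight at 37C, then dosed with compounds plus a stimulation mix containing 100uM IBMX and 25uM Ro-20-1724 for 0.5hr at room temperature. cAMP was measured by HTRF competition, 1hr.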

Test [17] deals with D(2) dopamine receptor (Homo sapiens) (UniProt P14416). Briefly: Dopamine D2 receptor (DRD2) small molecule agonists, cell-based qHTS assay (AID 1963594). Also: nearly all actives have a fitted effect of over 35% in size. In a few lines:
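HEK293 cells stably expressing human DRD2, pre-treated with PDE inhibitor Ro20-1724 (0.1 mM final) and compound 10 min at room temperature, then stimulated with NKH477 (200nM […]) for 30 min. cAMP read by HTRF (665/620 nm).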

Test [18] has the same target. Nature of the test: Dopamine D2 receptor (DRD2) small molecule antagonists, cell-based qHTS assay (AID 1963595; active = well fitted inhibition curve with a large enough effect in the signal ratio in the repeat runs, with a control signal flat; the % refers to the signal ratio). The method in brief:
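HEK293 cells stably expressing DRD2 were preincubated with 0.1 mM Ro20-1724, then with compound for 10 min at room temperature. Cells were stimulated with 200 nM NKH477 plus 12 nM quinpirole for 30 min, and cAMP was read by HTRF.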

Test [19] in a line: cAMP Responsive Elements (CRE) small molecule agonists, cell-based qHTS assay (AID 1963590). The method in brief: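 FRET-based beta-lactamase readout (LiveBLAzer B/G, 2 h RT) quantified CRE activation in HEK 293T CRE-bla cells after 3 h treatment with DMSO-dissolved compounds.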

A number with no mark means an inactive call. Results filed as inconclusive are left out. The source made the active and inactive calls. Unless noted, calls follow the shape of the full dose curve.

Muscarinic acetylcholine receptor M1 (Homo sapiens), sequence (P11229 whole entry, looked up): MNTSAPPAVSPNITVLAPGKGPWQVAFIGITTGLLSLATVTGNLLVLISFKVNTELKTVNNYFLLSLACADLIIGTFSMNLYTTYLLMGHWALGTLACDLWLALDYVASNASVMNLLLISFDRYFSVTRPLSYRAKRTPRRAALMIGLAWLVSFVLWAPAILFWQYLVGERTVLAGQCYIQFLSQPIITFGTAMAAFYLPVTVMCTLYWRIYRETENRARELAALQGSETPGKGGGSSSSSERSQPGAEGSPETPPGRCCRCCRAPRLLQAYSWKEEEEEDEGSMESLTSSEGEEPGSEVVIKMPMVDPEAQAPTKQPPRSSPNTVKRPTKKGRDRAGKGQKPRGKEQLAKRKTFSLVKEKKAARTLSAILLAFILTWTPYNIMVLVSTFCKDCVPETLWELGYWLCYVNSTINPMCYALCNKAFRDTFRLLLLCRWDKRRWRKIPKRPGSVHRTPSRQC
KiSS-1 receptor (Homo sapiens), sequence (Q969F8 whole entry, looked up): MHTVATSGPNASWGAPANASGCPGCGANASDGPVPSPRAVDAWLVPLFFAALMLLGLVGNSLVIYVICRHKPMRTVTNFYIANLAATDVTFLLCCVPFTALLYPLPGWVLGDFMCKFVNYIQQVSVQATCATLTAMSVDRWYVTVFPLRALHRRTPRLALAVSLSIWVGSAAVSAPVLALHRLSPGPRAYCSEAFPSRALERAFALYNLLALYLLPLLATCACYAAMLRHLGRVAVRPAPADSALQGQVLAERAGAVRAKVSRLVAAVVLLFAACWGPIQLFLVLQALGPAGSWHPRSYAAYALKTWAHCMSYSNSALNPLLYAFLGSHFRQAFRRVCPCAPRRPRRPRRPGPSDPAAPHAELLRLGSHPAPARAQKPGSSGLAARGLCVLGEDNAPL
D(2) dopamine receptor (Homo sapiens), sequence (P14416 whole entry, looked up): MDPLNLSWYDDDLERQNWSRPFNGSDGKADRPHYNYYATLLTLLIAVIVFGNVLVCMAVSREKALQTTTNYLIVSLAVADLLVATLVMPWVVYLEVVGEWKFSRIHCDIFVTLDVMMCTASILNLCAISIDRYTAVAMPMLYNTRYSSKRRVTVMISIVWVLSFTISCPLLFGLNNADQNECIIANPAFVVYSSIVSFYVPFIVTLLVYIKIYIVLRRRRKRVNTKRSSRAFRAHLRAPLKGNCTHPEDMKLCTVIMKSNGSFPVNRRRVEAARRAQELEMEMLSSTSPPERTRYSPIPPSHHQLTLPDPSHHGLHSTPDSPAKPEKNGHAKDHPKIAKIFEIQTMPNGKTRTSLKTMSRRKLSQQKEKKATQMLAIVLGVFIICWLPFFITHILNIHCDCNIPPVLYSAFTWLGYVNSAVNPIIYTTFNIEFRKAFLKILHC

In the case of `CCCCOC(=O)c1ccccc1`, the Potency entry in test [1], in [2], in test [3], in [4], in test [5] and in test [6] was “inactive” in each case. Further, the Potency entry in test [7], in [8], in test [9], in test [10], in [11] and in test [12] was “inactive” in each case. Moreover, the Potency result in test [13], in test [14], in [15], in test [16], in [17] and in [18] was “inactive” throughout.
Take `O=C(O)Cc1ccc(OCCNC[C@H](O)c2ccccc2)cc1`: the Potency result in test [1], in [3], in [4], in test [6], in [7] and in test [8] was “inactive” each time. For the same compound, the Potency entry in test [10], in [11], in [13], in test [19], in [14] and in test [15] was “inactive” each time. In addition, the Potency entry in test [17] and in test [18] was “inactive” in each case. The Potency in test [2] is 33.5 µM (active).
Turning to `O=[N+]([O-])c1ccc(O)cc1C(F)(F)F`, the figures for the Potency in test [1] and in test [2] were 30.6 µM (active) and 68.6 µM (active), respectively. The Potency result in test [3], in test [4], in test [5], in test [7], in [8] and in test [10] was “inactive” each time. Also, the Potency result in test [11], in [12], in test [13], in [14], in [15] and in test [17] was “inactive” each time. For the same compound, in test [18], the Potency entry is “inactive”.
As for `C/C=C/C(=O)C1=C(C)CCCC1(C)C`, the Potency result in [1], in [2], in [3], in test [4], in test [5] and in [6] was “inactive” each time. The Potency result in [7], in [8], in [9], in test [11], in test [12] and in test [13] was “inactive” in each case. Also, the Potency result in [19], in [14], in test [15], in test [17] and in test [18] was “inactive” each time.
As to `C=CCN(CC=C)CC=C`, the Potency result in [1], in test [2], in test [3], in test [4], in test [7] and in test [8] was “inactive” throughout. The Potency entry in test [10], in test [11], in test [12], in test [13], in test [19] and in test [14] was “inactive” throughout. Besides, the Potency entry in test [15], in test [16], in [17] and in test [18] was “inactive” throughout.
On to `Nc1ccc2ccccc2c1S(=O)(=O)O`, for which the Potency entry in [1], in test [3], in test [4], in test [5], in [6] and in test [7] was “inactive” each time. Further, the Potency entry in test [8], in [10], in [11], in [12], in [13] and in test [19] was “inactive” each time. Also, the Potency entry in test [14], in test [15], in [17] and in [18] was “inactive” in each case. Also, the Potency in test [2] was 44.1 µM (active).
Take `CCC(=O)OCCOc1ccccc1`: the Potency entry in test [1], in test [2], in test [3], in test [4], in test [6] and in test [7] was “inactive” each time. Further, the Potency result in test [8], in [10], in test [11], in test [12], in test [13] and in [19] was “inactive” each time. Also, the Potency entry in test [14], in [15], in test [17] and in test [18] was “inactive” in each case.
Turning to `CCN(CC)C(=O)c1ccc(O)c(OC)c1`, the Potency entry in test [1], in test [2], in [3], in test [4], in [6] and in [7] was “inactive” in each case. Also, the Potency entry in [8], in test [10], in test [11], in test [12], in test [13] and in test [19] was “inactive” in each case. Besides, the Potency entry in test [14] and in [15] was “inactive” each time.
In the case of `CN[C@@H]1[C@@H](O)[C@@H](O[C@@H]2[C@H](O)[C@H](O[C@H]3OC(CN)=CC[C@H]3N)[C@@H](N)C[C@H]2N)OCC1(C)O` (stereo not given in full), the Potency entry in test [1], in [2], in test [3], in test [4], in test [6] and in test [7] was “inactive” throughout. The Potency result in [8], in [19], in test [14] and in [18] was “inactive” in each case. Further, the Potency in [15] is 2.66 µM (active).
Regarding `CCCCCCCCCCCCCCCC(=O)OCC`, the Potency result in [1], in test [2], in [3], in test [4], in test [6] and in [8] was “inactive” throughout. Also, the Potency entry in test [10], in test [11], in test [12], in test [13], in test [19] and in test [14] was “inactive” each time. The Potency entry in test [15], in test [16], in test [17] and in [18] was “inactive” throughout.
As for `CC(C)N1C(=O)c2ccccc2C1=O`, the Potency entry in test [1], in [2], in [3], in test [4], in test [5] and in [7] was “inactive” throughout. Also, the Potency entry in test [9], in test [10], in [11], in [12], in test [13] and in test [19] was “inactive” each time. Besides, the Potency result in test [15], in test [16] and in test [18] was “inactive” throughout.
